Results filed as inconclusive are left out. Calls of active or inactive are those of the source. Unless noted, the call rests on the fitted dose curve; in most records, active means well fitted curve in the direction sought with a large enough effect in the repeat runs; inconclusive means weak or mixed curves; inactive means no such curve, though single readings can be large; an effect the other way counts as inactive or inconclusive. Positions of bridges follow the written chain, without caps; N, C: chain ends. Non-standard residues stand in square brackets, D forms with d. Residues, ends and D or L forms follow the SMILES beside them. hArg = N=C(N)NCCCC[C@H](N)C(=O)O; Mpa = O=C(O)CCS
Assays:
[1] = target: Retinoic acid receptor RXR-alpha (Homo sapiens) (UniProt P19793); test: qHTS assay to identify small molecule agonists of the RXR signaling pathway (AID 1159527; calls by dose curve; further: nearly all actives have a fitted effect of over 35% in size; further: potency means the concentration at half of the fitted maximal effect)
Sequence of Retinoic acid receptor RXR-alpha (Homo sapiens) (P19793 whole entry, looked up): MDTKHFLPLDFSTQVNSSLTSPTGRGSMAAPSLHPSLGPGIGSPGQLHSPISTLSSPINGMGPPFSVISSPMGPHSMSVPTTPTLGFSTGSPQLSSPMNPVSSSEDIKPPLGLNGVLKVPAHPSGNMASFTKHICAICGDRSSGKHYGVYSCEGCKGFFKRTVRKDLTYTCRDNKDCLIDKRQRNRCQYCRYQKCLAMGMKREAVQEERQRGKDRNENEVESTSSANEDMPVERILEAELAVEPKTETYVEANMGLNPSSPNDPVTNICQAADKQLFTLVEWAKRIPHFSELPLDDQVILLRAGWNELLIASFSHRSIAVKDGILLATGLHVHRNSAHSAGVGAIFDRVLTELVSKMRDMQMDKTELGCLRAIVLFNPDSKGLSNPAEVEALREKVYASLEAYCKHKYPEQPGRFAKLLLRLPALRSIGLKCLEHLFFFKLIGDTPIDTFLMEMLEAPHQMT
In short: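 Agonist mode; 9-cis retinoic acid positive control. HEK 293T UAS-bla reporter cells, 2% charcoal-stripped FBS, 16 hr compound exposure at 37 C/5% CO2. LiveBLAzer B/G FRET substrate 2 hr RT; ex 405, em 460/530 nm.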

[2] = qHTS assay to identify small molecule agonists of the RXR signaling pathway - cell viability counter screen (AID 1159529); further: series mostly up to about 77 µM; nearly all actives have a fitted effect of over 50% in size
In short: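 Luminescence from CellTiter-Glo (30 min, RT) measured viability in the same wells as the beta-lactamase reporter readout. Cells: GeneBLAzer RXR-alpha HEK 293T, 2% charcoal-stripped FBS. Compound exposure 16 hr, 37 C.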

[3] = qHTS assay to identify small molecule antagonists of the retinoid acid receptor (RAR) signaling pathway - cell viability counter screen (AID 1159551); further: nearly all actives have a fitted effect of over 35% in size
In short: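 Cytotoxicity counter screen: ATP content quantified by CellTiter-Glo luminescence in C3RL4 cells treated 6 hr at 37 C with compound and retinol (1 uM final). Cells plated at 1,000/well and cultured overnight before dosing.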

[4] = qHTS assay to identify small molecule antagonists of the retinoic acid receptor (RAR) signaling pathway (AID 1159552; further: nearly all actives have a fitted effect of over 50% in size)
In short: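 Luminescence from a RARE luciferase reporter in C3RL4 cells served as read-out. Cells received compounds together with 1 uM final retinol and incubated 6 hr at 37 C before detection reagent was added for 30 min at room temperature.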

[5] = qHTS assay to identify small molecule agonists of the retinoic acid receptor (RAR) signaling pathway (AID 1159553); further: potency means the concentration at half of the fitted maximal effect
In short: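 Luminescence was measured 30 min after luciferase reagent addition at room temperature. Before that, C3RL4 reporter cells (1,000 per well, plated overnight) were treated with compound for 6 hr at 37 C and 5% CO2.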

[6] = qHTS assay to identify small molecule antagonists of the estrogen related receptor (ERR) signaling pathway from Tox21 library - cell viability counter screen (AID 1224834); further: nearly all actives have a fitted effect of over 30% in size
In short: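 CellTiter-Fluor fluorescence, read after 30 min at 37 C, measures viability of ERR cells. Cells plated at 2,000/well and incubated 6 h before pin-tool compound addition, then exposed 17.5 hours at 37 C.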

[7] = target: Luciferin 4-monooxygenase (Photinus pyralis) (UniProt P08659); test: qHTS assay to identify small molecule inhibitors of firefly luciferase (AID 1224835); further: series mostly up to about 120 µM; nearly all actives have a fitted effect of over 25% in size
Sequence of Luciferin 4-monooxygenase (Photinus pyralis) (P08659 whole entry, looked up): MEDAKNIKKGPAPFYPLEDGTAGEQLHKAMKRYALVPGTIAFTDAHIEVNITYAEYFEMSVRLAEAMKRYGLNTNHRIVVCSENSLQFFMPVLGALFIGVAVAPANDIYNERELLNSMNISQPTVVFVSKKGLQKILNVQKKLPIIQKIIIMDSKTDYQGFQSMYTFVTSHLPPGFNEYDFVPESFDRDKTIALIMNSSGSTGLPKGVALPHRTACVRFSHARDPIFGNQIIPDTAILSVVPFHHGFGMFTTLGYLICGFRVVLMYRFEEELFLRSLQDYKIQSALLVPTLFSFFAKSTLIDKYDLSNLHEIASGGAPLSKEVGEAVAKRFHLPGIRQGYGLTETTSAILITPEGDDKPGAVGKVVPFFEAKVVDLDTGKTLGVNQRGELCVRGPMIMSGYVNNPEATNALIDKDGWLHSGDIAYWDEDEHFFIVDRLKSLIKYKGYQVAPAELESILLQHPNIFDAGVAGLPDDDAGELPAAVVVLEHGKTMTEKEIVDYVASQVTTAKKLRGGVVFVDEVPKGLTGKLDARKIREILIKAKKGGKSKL
In short: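 Quantitative HTS format; KM concentrations of both substrates. Purified P. pyralis FLuc activity quantified from luminescence images.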

[8] = qHTS assay to identify small molecule agonists of the constitutive androstane receptor (CAR) signaling pathway - cell viability counter screen (AID 1224836); further: series mostly up to about 92 µM; nearly all actives have a fitted effect of over 45% in size
In short: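 Viability read-out: CellTiter-Fluor fluorescence after 23 h compound exposure at 37 C/5% CO2 in double-stable HepG2-CYP2B6-hCAR cells, with PK11195 present at 0.75 uM final; compounds tested in 15-point titration.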

[9] = qHTS assay to identify small molecule antagonists of the constitutive androstane receptor (CAR) signaling pathway - cell viability counter screen (AID 1224837); further: series mostly up to about 92 µM; nearly all actives have a fitted effect of over 45% in size
In short: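 Cytotoxicity counter-screen: CellTiter-Fluor fluorescence after 23 h compound exposure (15-point qHTS) in double-stable HepG2-CYP2B6-hCAR cells, with 50 nM CITCO added.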

[10] = target: Nuclear receptor subfamily 1 group I member 3 (Homo sapiens) (UniProt Q14994); test: qHTS assay to identify small molecule antagonists of the constitutive androstane receptor (CAR) signaling pathway (AID 1224838);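 further: HepG2 cells stably expressing hCAR with CYP2B6 luciferase reporter stimulated by CITCO; nearly all actives have a fitted effect of over 40% in size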
Sequence of Nuclear receptor subfamily 1 group I member 3 (Homo sapiens) (Q14994 whole entry, looked up): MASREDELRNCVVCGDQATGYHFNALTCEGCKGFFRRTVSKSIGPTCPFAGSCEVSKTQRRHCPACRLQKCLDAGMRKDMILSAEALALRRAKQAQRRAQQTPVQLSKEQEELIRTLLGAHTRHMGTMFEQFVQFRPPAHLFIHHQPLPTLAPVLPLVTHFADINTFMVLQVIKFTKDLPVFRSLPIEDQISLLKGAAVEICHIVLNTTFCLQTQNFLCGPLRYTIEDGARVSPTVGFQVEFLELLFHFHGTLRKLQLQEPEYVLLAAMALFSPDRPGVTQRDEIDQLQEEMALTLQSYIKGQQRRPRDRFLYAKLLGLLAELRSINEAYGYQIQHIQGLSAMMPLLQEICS
In short: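 Antagonism measured as luciferase signal (ONE-Glo, 30 min, room temperature) in CAR-stimulated cells: HepG2-CYP2B6-hCAR double-stable line exposed 24 hr at 37 C to compound in a 15-point series plus 50 nM CITCO.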

Measured: Potency

Cc1c(NC(=O)c2cccnc2)c(=O)n(-c2ccccc2)n1C
inactive: [1] | [2] | [3] | [4] | [5] | [6] | [7] | [8] | [9]

CCOc1ccccc1OCC1CNCCO1 (stereo not drawn)
inactive: [1] | [2] | [3] | [4] | [5] | [6] | [7] | [8] | [9]

CC(=O)CCC1=C(C)CCCC1(C)C
inactive: [1] | [2] | [3] | [4] | [5] | [6] | [7] | [8] | [9] | [10]

CCC(=O)c1c(O)cc(O)cc1O
inactive: [1] | [2] | [3] | [4] | [5] | [6] | [7] | [8] | [9]

COc1ccc2c(c1)c1c3n2CCN(C)C3=NCC1
inactive: [1] | [2] | [3] | [4] | [5] | [6] | [7] | [8] | [9]

CCCCCCCCCCOC(C)=O
inactive: [1] | [2] | [3] | [4] | [5] | [6] | [7] | [8] | [9] | [10]

CN(C)C(C)(C)CO
inactive: [1] | [2] | [3] | [4] | [5] | [6] | [7] | [8] | [9]

C=CCOC(=O)CCCCCC
inactive: [1] | [2] | [3] | [4] | [5] | [6] | [7] | [8] | [9] | [10]

C/C=C(\C)C(C)=O
inactive: [1] | [2] | [3] | [4] | [5] | [6] | [7] | [8] | [9]

NC(=O)[C@@H]1CSSCCC(=O)N[C@@H](CCCCN=C(N)N)C(=O)NCC(=O)N[C@@H](CC(=O)O)C(=O)N[C@@H](Cc2c[nH]c3ccccc23)C(=O)N2CCC[C@H]2C(=O)N1 ([Mpa][hArg]GDWPC-NH2; disulfide 1-7)
inactive: [1] | [2] | [3] | [4] | [5] | [6] | [7] | [8] | [9] | [10]

CC(CO)(CO)CO
inactive: [1] | [2] | [3] | [4] | [5] | [6] | [7] | [8] | [9]

CN(C)CCCCl
inactive: [1] | [2] | [3] | [4] | [5] | [6] | [7] | [8] | [9]

Cc1cccc(Cl)c1
inactive: [1] | [2] | [3] | [4] | [5] | [6] | [7] | [8] | [9] | [10]

CCO
inactive: [1] | [2] | [3] | [4] | [5] | [6] | [7] | [8] | [9] | [10]

Cc1c(C(=O)c2c[nH]n(C)c2=O)ccc(S(C)(=O)=O)c1C1=NOCC1
inactive: [1] | [2] | [3] | [4] | [5] | [6] | [7] | [8] | [9] | [10]

CC(=O)Nc1ccc(OC(=O)c2ccccc2OC(C)=O)cc1
inactive: [1] | [2] | [3] | [4] | [6] | [7] | [8] | [9] | [10]
active: [5] 23.7 µM

CCOCCOCC
inactive: [1] | [2] | [3] | [4] | [5] | [6] | [7] | [9] | [10]

CN(C)CCCO[C@@H]1[C@H]2OC(C)(C)O[C@H]2O[C@@H]1C(O)CO (stereo partly drawn)
inactive: [1] | [2] | [3] | [4] | [5] | [6] | [7] | [9]

Nc1nc(-c2ccccc2)c(Br)c(=O)[nH]1
inactive: [1] | [2] | [3] | [4] | [5] | [6] | [7] | [8] | [9] | [10]

CC(=O)c1cc(C)oc1C
inactive: [1] | [2] | [3] | [4] | [5] | [6] | [7] | [8] | [9] | [10]

Cc1ccc(N)cc1S(=O)(=O)O
inactive: [1] | [2] | [3] | [4] | [5] | [6] | [7] | [8] | [9] | [10]

COC(=O)c1ccccc1C(=O)O
inactive: [2] | [3] | [4] | [5] | [6] | [7] | [8] | [9] | [10]
active: [1] 21.9 µM

C#CCN[C@@H]1CCc2ccccc21
inactive: [1] | [2] | [3] | [4] | [5] | [6] | [7] | [8] | [9] | [10]

C[C@H]1[C@@H](c2ccccc2)NC(=O)N1C
inactive: [1] | [2] | [3] | [4] | [5] | [6] | [7] | [9] | [10]

— PubChem BioAssay (Tox21)
